From PubChem BioAssay AID1159580 (chemical genetic matrix, 2015)
“And” between values parts separate entries of the source, which are not always exact repeats. Identical values can stand only once. Screen size: about 5,500 compounds; about 2,000 (36%) were called active. About 18% were inconclusive and are not listed. Rule as the data show it: active = normalized growth mostly below about 0.91 (no sharp cut-off); inconclusive = no clear call, values can overlap the other calls; inactive = mostly above about 0.92. This is one part of the list.

Assay: chemical genetic growth profiling, strain panel (AID 1159580);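 also: tested at 20 µM; growth read once vehicle control cultures reached saturation at 30 °C; 1 = growth at the plate median or of vehicle wells; lower values mean less growth of the strain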
Details: S. cerevisiae deletion strains, growth OD

Measured: normalized growth

O=C(O[C@@H]1Cc2c(O)cc(O)cc2O[C@@H]1c1ccc(O)c(O)c1)c1cc(O)c(O)c(O)c1
active: locus YBR023C, strain chs3, hits give low values 0.86 | locus YBR231C, strain swc5, hits give low values 0.817 | locus YDL035C, strain GPR1, hits give low values 0.853 | locus YDR069C, strain doa4, hits give low values 0.833 | locus YDR162C, strain NBP2, hits give low values 0.771 | locus YER015W, strain faa2, hits give low values 0.808 | locus YGL173C, strain kem1, hits give low values 0.848 | locus YHR027C, strain rpn1, hits give low values 0.699 | locus YHR142W, strain chs7, hits give low values 0.851 | locus YIL066C, strain RNR3, hits give low values 0.793 | locus YIL073C, strain SPO22, hits give low values 0.665 | locus YJL187C, strain SWE1 (second series), hits give low values 0.854
inactive: locus YAL021C, strain ccr4, hits give low values 0.925 | locus YAL026C, strain drs2, hits give low values 0.923 | locus YAL030W, strain snc1, hits give low values 1.01 | locus YBL061C, strain skt5, hits give low values 0.955 | locus YBR009C, strain hhf1, hits give low values 0.973 | locus YBR021W, strain FUR4, hits give low values 0.999 | locus YBR171W, strain sec66, hits give low values 1.04 | locus YBR229C, strain ROT2, hits give low values 0.987 | locus YBR279W, strain paf1, hits give low values 0.986 | locus YCL011C, strain gbp2, hits give low values 0.961 | locus YCL016C, strain dcc1, hits give low values 0.966 | locus YCL029C, strain bik1, hits give low values 0.975 | locus YCL061C, strain MRC1, hits give low values 0.986 | locus YCL069W, strain vba3, hits give low values 1 | locus YCR088W, strain abp1, hits give low values 1.03 | locus YDL005C, strain med2, hits give low values 1.04 | locus YDL040C, strain nat1, hits give low values 1.03 | locus YDL074C, strain BRE1, hits give low values 0.854 | locus YDL101C, strain DUN1, hits give low values 0.939 | locus YDL185W, strain tfp1, hits give low values 1.01 | locus YDL192W, strain arf1, hits give low values 0.993 | locus YDR001C, strain nth1, hits give low values 1.02 | locus YDR101C, strain arx1, hits give low values 1.01 | locus YDR137W, strain rgp1, hits give low values 0.975 | locus YDR150W, strain NUM1, hits give low values 0.961 | locus YDR159W, strain sac3, hits give low values 1.12 | locus YDR195W, strain ref2 1.1 | locus YDR297W, strain sur2, hits give low values 0.966 | locus YDR318W, strain mcm21, hits give low values 1.02 | locus YDR334W, strain swr1, hits give low values 0.935 | locus YDR335W, strain msn5, hits give low values 0.981 | locus YDR388W, hits give low values 1.01 | locus YDR392W, strain spt3, hits give low values 1.01 | locus YDR502C, strain sam2, hits give low values 1.02 | locus YEL003W, strain gim4, hits give low values 0.981 | locus YEL037C, strain rad23, hits give low values 0.984 | locus YEL061C, strain CIN8 (second series), hits give low values 1.03 | locus YEL061C, strain CIN8, hits give low values 0.947 | locus YER016W, strain bim1, hits give low values 1.03 | locus YER110C, hits give low values 1.03 | locus YER111C, strain swi4, hits give low values 0.986 | locus YER155C, strain BEM2 (second series), hits give low values 1.01 | locus YER155C, strain BEM2, hits give low values 1.04 | locus YER167W, strain BCK2, hits give low values 0.995 | locus YFR010W, strain ubp6, hits give low values 0.961 | locus YGL078C, strain dbp3, hits give low values 1.03 | locus YGL086W, strain mad1, hits give low values 0.954 | locus YGL167C, strain pmr1, hits give low values 1.02 | locus YGL227W, strain vid30, hits give low values 1.05 | locus YGL240W, strain doc1, hits give low values 1.04 | locus YGL248W, strain PDE1, hits give low values 0.941 | locus YGL253W, strain hxk2, hits give low values 0.979 | locus YGR135W, strain pre9, hits give low values 1.02 | locus YGR252W, strain gcn5, hits give low values 1.01 | locus YHR013C, strain ard1, hits give low values 0.852 | locus YHR030C, strain SLT2, hits give low values 0.965 and 0.994 | locus YHR079C, strain IRE1 (second series), hits give low values 1.02 | locus YHR079C, strain IRE1, hits give low values 0.996 | locus YHR094C, strain hxt1, hits give low values 1.03 | locus YHR129C, strain ARP1, hits give low values 0.931 | locus YHR200W, strain rpn10, hits give low values 1 | locus YIL125W, strain kgd1, hits give low values 1 | locus YIR030C, strain dcg1, hits give low values 1.04 | locus YJL092W, strain hpr5, hits give low values 1.04 | locus YJL095W, strain BCK1 (second series), hits give low values 0.997 | locus YJL095W, strain BCK1, hits give low values 0.898 and 0.984 | locus YJL115W, strain asf1, hits give low values 1.03 | locus YJL129C, strain trk1, hits give low values 1.06 | locus YJL134W, strain LCB3, hits give low values 0.98 | locus YJL154C, strain vps35, hits give low values 1.03 | locus YJL164C, strain tpk1, hits give low values 0.966 | locus YJL166W, strain qcr8, hits give low values 0.922 | locus YJL168C, strain set2, hits give low values 1.03 | locus YJL187C, strain SWE1, hits give low values 0.988
